High-throughput results deposited in PubChem BioAssay by National Center for Advancing Translational Sciences (NCATS).
Sampled rows, rich in hits. Any-hit rate of the full collection: about 11%.
Vaccinia Venus = inhibitors of vaccinia virus (Venus reporter); Vaccinia virus Venus reporter expression, fluorescence; Potency, µM (doses to about 36.5 µM), without a hit: at the top dose activity change, negative = inhibition, most hits filed as inhibitors; hit rate 0.46% among 330,000; calls by dose curve; tested in A549 cells; note: % is set by controls: 0 for no effect and ±100 for the full control effect; nearly all actives have a fitted effect of over 30% in size
Vaccinia mCherry = inhibitors of vaccinia virus infection (mCherry reporter signal); Vaccinia virus mCherry reporter infection, fluorescence; Potency, µM (titrated, usually from 36.5 µM), inactives show at the top dose activity change, negative = inhibition, actives largely listed as inhibitors; hit rate 0.63% among 310,000; calls by dose curve; tested in A549 cells; note: % is set by controls: 0 for no effect and ±100 for the full control effect; nearly all actives have a fitted effect of over 35% in size
Pf growth 96h = P. falciparum growth inhibition at 96 hour, primary screen for plastid delayed-death inhibitors; P. falciparum luciferase reporter growth, 96 h; Potency, µM (titrated, usually from 28.7 µM), without a hit: at the top dose activity change, negative = inhibition, most hits filed as inhibitors; hit rate 6.9% among 320,000; note: % is set by controls: 0 for no effect and ±100 for the full control effect
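Infected RBCs, 2% Hct / 0.05% parasitemia final; luciferase-reporter P. falciparum; cpd 96 h, 37 C, 5% CO2; luciferase detection reagent; luminescence.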
NS1 inh = blocks influenza NS1 protein function; Potency, µM (top dose mostly 46.1 µM), for inactives: at the top dose activity, positive = more growth; hit rate 0.4% among 270,000; AID 2326; calls by dose curve; note: actives are rising curves; nearly all actives have a fitted effect of over 50% in size
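In this qHTS, NS1 from influenza A is expressed in budding yeast, where it slows growth. Cells are switched from glucose to 2% galactose medium (pH 6.0, -URA), treated with compound, and growth recovery is read at OD600.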
Pf growth 48h = P. falciparum growth inhibition at 48 hours (one generation) | hit rate 5.9% among 310,000 | Potency, µM (titrated, usually from 28.7 µM), inactives show at the top dose activity change, negative = inhibition, most hits filed as inhibitors | P. falciparum luciferase growth in erythrocytes, 48 h; note: % is set by controls: 0 for no effect and ±100 for the full control effect
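Erythrocytes infected with P. falciparum carrying an integrated firefly luciferase reporter (2% hematocrit, 0.1% parasitemia final) were exposed to compounds in RPMI 1640 with 0.5% Albumax at 37 C, 5% CO2. Growth inhibition was scored as reduced luminescence.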
HCV inhibitor = blocks hepatitis C virus; Huh7.5.1 HCVcc-Cre infection, luciferase reporter, 44 h; Potency, µM (titrated, usually from 41.8 µM), inactives show top-dose activity change, negative = inhibition, hits mostly inhibitors; hit rate 3.4% among 340,000; AID 651820; note: % is set by controls: 0 for no effect and ±100 for the full control effect
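Infectious HCV cell culture screen: compound-treated cells (1,000/well, pre-plated 4 h) are infected with HCVcc-Cre at roughly 0.5 moi and grown 44 h. Infection is quantified by luciferase signal after 15 min substrate incubation at room temperature.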
The depositor's hits bear a star; i = inactive; u = inconclusive; x = not tested or not shown; [ ] = remark or other dose. Unless noted, calls come from the whole dose curve; as a rule, active = well fitted inhibition curve with a large enough effect; inconclusive = small, poorly fitted or top-dose-only effect, or another doubt; inactive = no such curve, though single readings can be large or run the other way. Potency is the fitted concentration of half-maximal effect.

SMILES | Vaccinia Venus | Vaccinia mCherry | Pf growth 96h | NS1 inh | Pf growth 48h | HCV inhibitor
CCOc1ccc(OCC)c(NC(=O)CSc2nc3c(c(=O)n(C)c(=O)n3C)n2C(C)C)c1 | -20.1% | -24.5% | 3.29µM* | -35.6% | 4.15µM* | 10µM*
CC/C(=N\n1nnnc1Nc1ccccc1)c1ccccc1 | x | x | -18.1% | -12.2% | 10.4µM* | 7.5%
CCCCCCCOc1ccc(-c2ccc(C#N)cn2)cc1 | -10.4% | -1.9% | 6.57µM* | -0.6% | 8.8% | 0.7%
O=C(CN1C2=NCCCN2c2ccccc21)c1cccc(Br)c1 | -18.9% | u | u | 15.5% | u | u
Cc1ccc(NC(=O)CCNS(=O)(=O)c2ccc3c(c2)CCC(=O)N3)cc1F | -23.1% | i | 9.28µM* | 1.8% | 49.9% | 6.3%
O=C(c1cc(F)ccc1F)C1CCCN(C(=O)CSc2ccccn2)C1 (stereo not given) | -6.5% | -2.5% | -2.6% | -0.4% | 20.1% | 2.8%
CCOc1ccc(-n2nnc3c(=O)n(CC(=O)NCc4ccco4)cnc32)cc1 | -4.5% | i | 20.4% | 2.4% | 21.2% | 11.9%
COc1c(Cl)cc(Cl)cc1/C=C/C(=O)c1ccc(NC(=O)c2cccs2)cc1 | 10µM* | 11.2µM* | -12.2% | 8.0% | 5.22µM* | 14.1µM*
O=C1c2ccccc2C(=O)N1CCCc1nc2ccccc2c(=O)n1CCCn1ccnc1 | x | x | 1.85µM* | -6.9% | -27.0% | 0.5%
Nc1nonc1-n1nnc(C(=O)N/N=C/c2cccc(O)c2)c1CN1CCCC1 | -21.1% | -17.3% | -8.2% | -2.2% | -1.6% | 6.1%
Cc1ccccc1Nc1cc2ccccc2c(=O)[nH]1 | 10µM* | x | 114.8% | -34.7% | u | -23.7%
COC(=O)c1c(C)nn(-c2ccc(OC(F)(F)F)cc2)c1-c1snnc1C | -17.6% | -12.4% | 13.1µM* | 4.7% | u | -10.8%
COc1ccc(Nc2ccc(S(=O)(=O)N3CCCCC3)cc2[N+](=O)[O-])cc1Cl | -24.6% | u | 13.1µM* | u | u | u
CC(=O)N(c1ccccc1C)C1CCCC1 | -6.2% | -8.6% | -23.2% | u | 8.0% | 32.0%
O=C(C(Cl)Cl)N1c2ccccc2OCC1c1ccccc1 (stereo not given) | x | x | u | -13.9% | u | 12.6µM*
O=C(CN(Cc1ccco1)S(=O)(=O)c1ccccc1)N/N=C/c1cccc(O)c1 | -14.3% | x | -23.3% | -20.8% | -29.1% | -6.5%
CCCCCC(=O)N(O)C1CC(=O)N(c2ccccc2)C1=O (stereo not given) | 0.8% | -5.9% | u | -255.0% | 10.4µM* | 9.8%
Cc1ccc(Cn2nc3c4cc(F)ccc4n(Cc4ccc(F)cc4)cc-3c2=O)cc1 | x | x | 0.7% | 6.5% | 32.6% | 9.4%
COc1ccc(/C=C/C(=O)NCc2cn(C)nc2C)cc1COc1ccc(Br)cc1 | x | x | u | 23.3% | 3.7µM* | u
COc1ccc(C(=O)NNC(=O)CSc2nnc(COc3ccc4ccccc4c3)n2C)cc1 | x | x | 2.33µM* | -0.5% | 3.6% | -3.4%
Nc1nc(Sc2ccc([N+](=O)[O-])c3nonc23)c2[nH]cnc2n1 | 140.8% | u | x | u | x | 2.82µM*
CCN1CCN(C(c2cccs2)C(C)NC(=S)NC2CCCCC2)CC1 (stereo not given) | -16.4% | -8.4% | -12.1% | 5.5% | -7.2% | u
O=C(Nc1nc(-c2ccccn2)cs1)c1ccc(Br)s1 | x | x | x | -161.0% | u | 2.24µM*
O=C(Nc1ccccc1)N1CCN(c2ccc(F)cc2)CC1 | -15.7% | i | u | -0.4% | 13.1µM* | 19.9%
COc1ccc(N2CSC3=C(C#N)C(c4cccs4)CC(=O)N3C2)cc1 (stereo not given) | x | x | -0.9% | -32.4% | -27.4% | 15.8%
SMILES | Vaccinia Venus | Vaccinia mCherry | Pf growth 96h | NS1 inh | Pf growth 48h | HCV inhibitor
C=CCn1c(O)c(C(CC)=Nc2ccc3c(c2)CCC3)c(=O)[nH]c1=O | -18.0% | -17.2% | 20.8% | -9.1% | -13.0% | 18.9%
CCN(CC)S(=O)(=O)c1cc(NC(=O)C(=O)c2c(-c3ccccc3)cc3ccccn23)ccc1C | x | x | 11.7µM* | u | x | 12.6µM*
CCOc1ccc(C2C=C(c3ccc(C)cc3)Nc3nnnn32)cc1 (stereo not given) | x | x | 13.1µM* | -8.4% | 8.28µM* | -11.7%
CCCNC(=O)N1[C@H](c2ccc(C)s2)[C@@H](C)C(=O)[C@@H](C)[C@@H]1c1ccc(C)s1 | -14.9% | -8.0% | x | x | x | x
COc1ccc(N(CC(=O)Nc2ccc3c(c2)OCO3)S(C)(=O)=O)c(OC)c1 | x | x | 184.7% | 8.8% | u | 0.9%
C=CCOC(=O)/C(=C\c1ccccc1)NC(=O)c1ccc(C)cc1 | -11.8% | -9.8% | -4.6% | 5.1% | 4.6% | -7.2%
CCCN1C(=O)/C(=C/c2ccc3c(c2)OCO3)NC1=S | x | x | 9.28µM* | x | 3.0% | 12.8%
Cc1ccccc1NC1=NC(=S)N(c2ccccc2)C12CCCCC2 | u | -11.2% | 10.4µM* | 3.7% | u | -10.5%
COc1ccc(NC(=O)c2cc([N+](=O)[O-])ccc2O)cc1 | u | 6.31µM* | u | -70.9% | -37.7% | u
O=C(NCCN1CCN(c2ccccc2)CC1)C1(S(=O)(=O)c2ccc(Cl)cc2)CC1 | -21.6% | u | 11.6% | -6.1% | -16.8% | -13.2%
COc1ccc(/C=N/NC(=O)c2ccc(N(C)S(=O)(=O)c3ccccc3)cc2)cc1 | x | x | 36.3% | x | u | 12.6µM*
Cc1ccc(NC(=O)c2sc(-n3nc(C)c(CCC(C)C)c3C)nc2C)cc1C | -11.1% | -2.8% | x | x | x | x
Cc1ccccc1OCC(=O)Nc1nnc(C2CCCCC2)s1 | x | x | 31.8% | 2.4% | 30.3% | 22.3%
CCc1nc(CN2CCN(c3ccc(C(F)(F)F)cn3)CC2)c(C)[nH]1 | x | x | 26.9% | -1.6% | -7.5% | 10µM*
COc1ccc(N(CC(=O)NCCSCc2ccco2)S(=O)(=O)c2ccccc2)cc1OC | -0.2% | -13.1% | 11.7µM* | 16.1% | -20.9% | -1.5%
CC1=C(C(=O)OC(C)C)C(c2ccccc2)NC(=O)N1C (stereo not given) | x | x | 9.28µM* | 20.5% | -4.0% | 5.3%
C/C(=N\NC(=O)c1cc2ccccc2cc1O)c1ccccn1 | -8.8% | u | 10.2% | -14.0% | 3.7µM* | 3.16µM*
COc1cc(CNC(=O)CCn2nc(C)c3c(C)n(-c4ccccc4)nc3c2=O)cc(OC)c1OC | x | x | u | -7.6% | -18.6% | -10.8%
CCN1/C(=C/c2ccc3cc(C)ccc3[n+]2CC)Sc2ccc3sccc3c21 | 37.7% | -13.9% | x | x | x | 3.55µM*
CCOc1ncccc1C(=O)N1CCN(S(=O)(=O)c2ccccc2)CC1 | -17.6% | -5.8% | 74.4% | x | -5.7% | 12.3%
N#Cc1c2n(c3c(=O)n(Cc4ccc(Cl)cc4)cnc13)CCCC2 | -16.1% | x | x | -52.1% | -10.6% | -19.9%
